Results reported in PubChem BioAssay (NCATS).
Records with an inconclusive call do not appear. Entries that show only a call come without a potency. Values without a mark were called inactive. Activity calls are given as the source filed them. Calls follow the shape of the dose curve; as a rule, active = well fitted inhibition curve with a large enough effect; inconclusive = small, poorly fitted or top-dose-only effect, or effect the other way; inactive = flat fitted curve, though single readings scatter.

target: ATP-dependent 6-phosphofructokinase (Trypanosoma brucei brucei) (UniProt O15648); experiment: qHTS Validation Assay to Find Inhibitors of T. brucei phosphofructokinase (AID 485368); conditions: T. brucei PFK enzyme assay, qHTS 7-point titration; series mostly up to 57.5 µM; activity change, negative = inhibition: at the top concentration
Sequence (O15648 whole entry, looked up): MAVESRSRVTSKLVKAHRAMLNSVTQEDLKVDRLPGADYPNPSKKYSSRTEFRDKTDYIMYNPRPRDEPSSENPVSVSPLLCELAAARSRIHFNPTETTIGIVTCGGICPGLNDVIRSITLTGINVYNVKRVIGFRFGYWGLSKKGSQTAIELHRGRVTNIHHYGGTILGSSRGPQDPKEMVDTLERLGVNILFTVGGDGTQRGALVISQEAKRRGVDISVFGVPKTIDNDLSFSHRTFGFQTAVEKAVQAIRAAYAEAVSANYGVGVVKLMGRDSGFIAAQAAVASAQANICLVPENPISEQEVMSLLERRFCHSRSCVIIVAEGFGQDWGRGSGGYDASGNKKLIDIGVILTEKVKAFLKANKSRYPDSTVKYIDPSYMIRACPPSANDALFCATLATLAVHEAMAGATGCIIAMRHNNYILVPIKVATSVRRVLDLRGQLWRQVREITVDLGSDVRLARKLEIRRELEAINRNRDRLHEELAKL
From the text: NIH Molecular Libraries Probe Production Network [MLPCN]
NIH Chemical Genomics Center [NCGC]
PI Name: Malcolm Walkinshaw, University of Edinburgh
Various species of the protozoan family Trypanosomatidae are responsible for a range of serious human diseases in tropical and subtropical areas of the world. […] Many of the disorders caused by trypanosomatids are fatal if left untreated, but most currently used drugs are inefficient and toxic.
Oxidative metabolism involving the mitochondrial tricarboxylic acid cycle and oxidative phosphorylation are repressed in these parasites, and recent RNA interference (RNAi) experiments have shown that even partial depletion of certain individual glycolytic enzymes can lead to the death of cultured parasites. One such glycolytic enzyme, phosphofructokinase (PFK), catalyzes the formation of fructose-1,6-bisphosphate (F1,6BP) and ADP from fructose-6-phosphate (F6P) and ATP, and in many metabolic circumstances makes an important contribution to the control of flux through the glycolytic pathway. As a specific glycolytic target, PFK is particularly attractive as it catalyzes the first irreversible step in glycolysis, and structural and kinetic studies have shown very substantial and essential differences from corresponding host enzymes, allowing for the discovery of parasite-selective inhibitors.
The goal of this screen is to find small-molecule inhibitors of T. brucei PFK using a biochemical assay that measures PFK activity as a function of ADP production. A luminescence-based assay for T. brucei PFK activity has been developed which uses luciferase to detect production of ADP. Traditional luciferase-based nucleotide detection reagents rely on ATP production as a direct substrate for the luciferase reaction; however, PFK catalyzes the transfer of a phosphate from ATP to F6P, resulting in the net depletion of ATP. To directly measure the ADP product of the PFK reaction, we used the ADP-Glo detection kit (Promega), which utilizes two separate reactions to 1) deplete all remaining uncatalyzed ATP and 2) convert all remaining ADP to ATP, which is then detected through a traditional luciferase-coupled reaction. Compounds were screened as a concentration-titration series that ranged from 57 uM to 0.7 nM.
NCGC Assay Protocol Summary:
Substrate buffer was dispensed into white, solid 1536-well plates at 3uL/well in 0.1M triethanolamine (TEA) buffer, pH 8.0, containing final concentrations of 5 mM MgCl2, 0.01% Tween20, 0.5 mM fructose-6-phosphate (F6P) and 0.1mM ATP. Then, 23 nL of compounds or DMSO were delivered to each well using a pin tool. One uL T. brucei PFK (0.1M TEA, 0.01% Tween20, 0.1% bovine serum albumin (BSA) and 1.25nM PFK, final concentrations) was then dispensed, and plates were incubated at room temperature for 45 min. The luminescent detection reagent, ADP-Glo (Promega), was then added in two steps: the first reagent, ADP-Glo (which converts remaining uncatalyzed ATP), was added at 2.5uL/well and incubated for ten minutes at room temperature, and the second component, Kinase Detection reagent (which converts ADP to ATP as a substrate for luciferase-based luminescence), was added immediately after at 5uL/well, followed by one final ten minute room temperature incubation. The plates were measured on a ViewLux plate reader for luminescent signal using a clear filter with a one second exposure. The %Activity was determined from the corrected luminescence values. As no specific T. brucei PFK inhibitors have been identified in the literature, 1x (1.25nM) and 0x PFK enzyme controls (untreated) were included to normalize %Activity of identified inhibitors; 0x enzyme values corresponded to 100%Activity (full inhibition), while 1x PFK enzyme values were used to normalize 0%Activity (no inhibition).
Concentration-response curves were fitted to the signals arising from the resulting luminescence. […]
Potency is read from the fitted curve at half-maximal effect.

Row | Structure (SMILES) | activity change, negative = inhibition [%] | outcome | Potency
1 | CCC1(c2ccccc2)C(=O)NCNC1=O | 28.6 | – | –
2 | Cc1cc(C(C)(C)C)cc(C)c1CC1=NCCN1 | 6.47 | – | –
3 | CCN1CCCC1CNC(=O)c1cc(S(=O)(=O)CC)c(N)cc1OC (stereo not given) | – | inactive | –
4 | Nc1ccn([C@H]2CC[C@@H](CO)O2)c(=O)n1 | – | inactive | –
5 | CCOC(=O)c1ncn2c1CN(C)C(=O)c1cc(F)ccc1-2 | – | inactive | –
6 | Cc1cc(C(C)(C)C)c(O)c(C)c1CC1=NCCN1 | – | inactive | –
7 | COc1ccccc1N1CCN(CC(O)COc2cccc3ccccc23)CC1 (stereo not given) | – | inactive | –
8 | COc1ccc2c(c1)c(CC(=O)O)c(C)n2C(=O)c1ccc(Cl)cc1 | – | inactive | –
9 | CCC1(C)CC(=O)NC1=O (stereo not given) | – | inactive | –
10 | COc1ccccc1OCC(O)CN1CCN(CC(=O)Nc2c(C)cccc2C)CC1 (stereo not given) | – | inactive | –
11 | CN(C)C(=O)C(CCN1CCC(O)(c2ccc(Cl)cc2)CC1)(c1ccccc1)c1ccccc1 | – | inactive | –
12 | CC(CCc1ccc(O)cc1)NCCc1ccc(O)c(O)c1 (stereo not given) | – | inactive | –
13 | O=c1c(-c2ccc(O)cc2)coc2cc(O)cc(O)c12 | – | inactive | –
14 | Cc1ccccc1N1C(=O)c2cc(S(N)(=O)=O)c(Cl)cc2NC1C (stereo not given) | – | inactive | –
15 | COc1cc2nc(N3CCN(C(=O)C4COc5ccccc5O4)CC3)nc(N)c2cc1OC (stereo not given) | 12.5 | – | –
16 | Cc1cnc(C(=O)NCCc2ccc(S(=O)(=O)NC(=O)NC3CCCCC3)cc2)cn1 | – | inactive | –
17 | CC(C)Cc1ccc(C(C)C(=O)O)cc1 (stereo not given) | – | inactive | –
18 | CCCNCC(O)COc1ccccc1C(=O)CCc1ccccc1 (stereo not given) | – | inactive | –
19 | CN(C)c1nc(N(C)C)nc(N(C)C)n1 | 8.01 | – | –
20 | C[C@H]1c2cccc(O)c2C(O)=C2C(=O)[C@]3(O)C(O)=C(C(N)=O)C(=O)[C@@H](N(C)C)[C@@H]3[C@@H](O)[C@@H]21 | 13 | – | –

Row | Structure (SMILES) | activity change, negative = inhibition [%] | outcome | Potency
21 | NCCc1cnc[nH]1 | – | inactive | –
22 | CN(Cc1cnc2nc(N)nc(N)c2n1)c1ccc(C(=O)N[C@@H](CCC(=O)O)C(=O)O)cc1 | – | – | 37.9 µM (active)
23 | CC1COc2c(N3CCN(C)CC3)c(F)cc3c(=O)c(C(=O)O)cn1c23 (stereo not given) | – | inactive | –
24 | NCCCCCC(=O)O | 5.99 | – | –
25 | C[C@](N)(Cc1ccc(O)c(O)c1)C(=O)O | – | – | 9.53 µM (active)
26 | NC(=O)OCC(COC(N)=O)c1ccccc1 | – | inactive | –
27 | CN1CCN(C2=Nc3cc(Cl)ccc3Nc3ccccc32)CC1 | – | inactive | –
28 | COc1cc2nc(N3CCN(C(=O)c4ccco4)CC3)nc(N)c2cc1OC | – | inactive | –
29 | CNCCCC12CCC(c3ccccc31)c1ccccc12 | 9.58 | – | –
30 | NCCS(=O)(=O)O | – | inactive | –
31 | Cc1ccc(C(=O)Nc2ccc(S(=O)(=O)O)c3cc(S(=O)(=O)O)cc(S(=O)(=O)O)c23)cc1NC(=O)c1cccc(NC(=O)Nc2cccc(C(=O)Nc3cc(C(=O)Nc4ccc(S(=O)(=O)O)c5cc(S(=O)(=O)O)cc(S(=O)(=O)O)c45)ccc3C)c2)c1 | – | – | 0.675 µM (active)
32 | CC(C)NCC(O)COc1ccc(CCOCC2CC2)cc1 (stereo not given) | – | inactive | –
33 | NC(=O)NO | – | inactive | –
34 | CN(C)CCC=C1c2ccccc2C=Cc2ccccc21 | – | inactive | –
35 | COc1ccc(C2CNC(=O)C2)cc1OC1CCCC1 (stereo not given) | – | inactive | –
36 | CC12CC3CC(C)(C1)CC(N)(C3)C2 | – | inactive | –
37 | CN1CCC(=C2c3ccccc3C=Cc3ccccc32)CC1 | – | inactive | –
38 | OCCN(CCO)c1nc(N2CCCCC2)c2nc(N(CCO)CCO)nc(N3CCCCC3)c2n1 | – | inactive | –
39 | COc1nc(C)nc(Cl)c1NC1=NCCN1 | – | inactive | –
40 | Nc1nc2c(ncn2COC(CO)CO)c(=O)[nH]1 | – | inactive | –
